Rows were chosen to be rich in hits. Some 2.3% of all compounds tested hit in one or more screens of this group.
USP1 inh: inhibitors of human USP1/UAF1 deubiquitinase; O94782; recombinant USP1/UAF1, Ub-Rhodamine cleavage fluorescence; Potency, µM (highest dose often 57.1 µM), inactives show top-dose activity change, negative = inhibition, usual class: inhibitors; actives 0.23% (n = 390,000); AID 743255; further: potency means the concentration at half of the fitted maximal effect; nearly all actives have a fitted effect of over 60% in size
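USP1/UAF1 complex at 1 nM was preincubated with compound for 15 min at room temperature, then Ub-Rho substrate (150nM final) was added. Fluorescence (480/540 nm) was read kinetically, 6 reads every 60 seconds.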
FBPA coupling cs: coupling enzyme interference in Giardia aldolase counter-screen; coupling enzyme system counterscreen, AmpLite Red fluorescence; activity change, negative = inhibition, % at 58.2 µM, hits read low; actives 0.67% (n = 290,000); AID 2472; in the data active means activity change below about -30%
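Final compound at 57.5 uM, incubated 10 min at RT with coupling enzyme reagent (glyceraldehyde-3-phosphate), then 20 min with substrate and AmpLite Red detection. Fluorescence read at 525/598 nm; tests interference with the coupling assay, not aldolase inhibition.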
Tau fibril FP: blocks human tau fibril formation measured by polarization; Potency, µM (top dose mostly 57.7 µM), for inactives: at the highest dose activity, negative = inhibition, actives largely listed as inhibitors; P10636; AID 1468; actives 0.39% (n = 280,000); K18 P301L tau heparin fibrillization, Alexa594 FP, 6 h; further: potency means the concentration at half of the fitted maximal effect; nearly all actives have a fitted effect of over 55% in size
Target sequence (P10636 561-689 P618L limits assumed): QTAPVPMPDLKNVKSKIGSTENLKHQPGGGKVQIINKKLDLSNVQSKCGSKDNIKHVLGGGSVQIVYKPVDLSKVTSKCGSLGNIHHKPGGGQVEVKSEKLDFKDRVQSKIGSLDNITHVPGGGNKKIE
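Steps: dispense K18 P301L tau (15 uM plus 0.24 uM Alexa 594 tracer, final) in pH 7 sodium acetate; add compound; add heparin (20 uM final); incubate 6 hr, 37 C; add ThT (30 uM final); after 1 hr ambient, read FP.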
Tau fluor cs: counter-screen for tau fibril formation inhibitors. tau K18 P301L Alexa594 fluorescence, heparin fibrillization. Potency, µM (top dose mostly 57.7 µM), for inactives: at the top dose activity change, negative = decrease. actives 0.93% (n = 280,000). AID 1463; further: potency means the concentration at half of the fitted maximal effect; nearly all actives have a fitted effect of over 55% in size
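Human tau K18 P301L (15 uM unlabeled, 0.24 uM Alexa 594-labeled) in 100 mM sodium acetate pH 7 with 20 uM heparin, 6 hr at 37 C. ThT 30 uM added, 1 hr ambient; Alexa 594 FP and total fluorescence read at 555/632 nm.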
Tau fibril ThT: blocks human tau fibril formation measured by thioflavin T | Potency, µM (top dose mostly 57.4 µM), inactives show at the top dose activity, negative = inhibition, actives largely listed as inhibitors | P10636 | recombinant tau K18 P301L, heparin-induced fibrillization, ThT fluorescence | AID 1460 | actives 2.1% (n = 270,000); further: potency means the concentration at half of the fitted maximal effect; nearly all actives have a fitted effect of over 55% in size
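Fibril formation assay: tau K18 P301L at 15 uM with trace Alexa 594 label, heparin inducer 20 uM, pH 7 sodium acetate buffer, 37 C for 6 hr; endpoint ThT signal.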
* hit, by the source's call; ? = inconclusive; nt = not tested or not shown; ! = not active in a repeat; [ ] = dose if it differs, or a comment. Unless noted, the call rests on the fitted dose curve; in most records, active means well fitted curve in the direction sought with a large enough effect; inconclusive means small, poorly fitted or top-dose-only effect, or another doubt; inactive means no such curve, though single readings can be large; an effect the other way counts as inactive or inconclusive. On the % scale 0 is the no-effect control and ±100 the full control effect.

SMILES	USP1 inh	FBPA coupling cs	Tau fibril FP	Tau fluor cs	Tau fibril ThT
Cc1csc2nc(-c3cccc(NC(=O)c4ccc(S(N)(=O)=O)cc4)c3)cn12	-13%	nt	-10%	-22%	2%
CSc1ccccc1NC(=O)COC(=O)Cc1ccsc1	-8%	nt	nt	nt	nt
Cc1ccc2nsnc2c1S(=O)(=O)Nc1cccc2nsnc12	-21%	-34*	-1%	-14%	?
COc1ccc(C(=O)NCCn2cc(SCC(=O)Nc3ccccc3)c3ccccc32)cc1OC	-18%	nt	-8%	?	?
CS(=O)(=O)N1CCN(c2ccc(NC(=S)NC(=O)c3cccs3)cc2)CC1	-6%	2	2%	-13%	?
Brc1ccc(-c2csc(-c3c[nH]c4ccccc34)n2)cc1	-26%	0	-6%	?	?
CCOc1ccc(CCNC(=O)c2cn(CC)c3ccc(S(=O)(=O)N4CCCCCC4)cc3c2=O)cc1OCC	?	nt	5%	-21%	-18%
COc1ccc(C(=O)/C=C/c2cn(CN3CCN(C)CC3)c3ccccc23)cc1	-21%	-7	0%	18µM*[quencher]	13µM*
COC(=O)CC1c2ccccc2C=C(C)N1C(=O)OC (stereo not drawn)	nt	1	1%	-9%	-7%
C=CCOc1ccccc1CNc1ccc2c(c1)OCCO2	-19%	-37*	0%	?	18µM*
COC(=O)[C@@H]1[C@@H](C)N(CCc2cc(OC)c(OC)c(OC)c2)C(=O)N[C@H]1c1ccccc1	nt	2	-6%[11.6 µM]	4%[11.6 µM]	11%[11.5 µM]
COc1cc(/C=N/NC(=O)c2cccc([N+](=O)[O-])c2)cc(OC)c1O	-22%	-1	4%	-19%	?
COc1ccc(/C=C2\SC(=S)N(CC3CCCO3)C2=O)cc1 (stereo not drawn)	-16%	-3	-10%	-27%	?
CCOC(=O)c1ccc(N2NC(=O)/C(=C/c3ccc(OC(=O)c4ccco4)c(OC)c3)C2=O)cc1	nt	6	9%	?	22µM*
COc1ccccc1Nc1nnc(C)c(=O)[nH]1	0%	3	15%	-1%	-8%
CCOc1ccc(NC(=O)/C(C#N)=C\c2ccc(N3CCCC3)c(C)c2)cc1	22µM*	nt	nt	nt	nt
Cc1cc(N2CCCCC2)nc2ccc(NC(=O)/C=C/c3ccc(OCCC(C)C)cc3)cc12	-14%	nt	?	?	?
CCCCOC(=O)c1c(C)oc2ccc(NS(=O)(=O)c3ccc4c5c(cccc35)C(=O)N4)cc12	-9%	2	-2%	16µM*[quencher]	?
CC1(C)CC(=O)C(CC2=C(O)CC(C)(C)CC2=O)=C(O)C1	-8%	-3	40µM*	-23%	16µM*
COc1ccc(/C=C2\SC(=S)NC2=O)cc1OS(=O)(=O)c1ccc(NC(C)=O)cc1	-19%	-1	12%	-26%	13µM*
Nc1nc2c(c(=O)[nH]1)C(c1ccccc1)C1=C(N2)c2ccccc2C1=O (stereo not drawn)	-8%	-2	6%	?	6.3µM*
O=C(NC(Cc1c[nH]c2ccccc12)C(=O)Nc1ccc(F)c([N+](=O)[O-])c1)c1cccs1 (stereo not drawn)	-22%	-4	15%	16µM*[quencher]	?
O=C(NCCCn1ccnc1)c1noc2c1CCc1ccccc1-2	-23%	-44*	-9%	-17%	-19%
COC(=O)N1C(C)=Cc2ccccc2C1C/C(C)=C/C(C)=O (stereo not drawn)	nt	0	9%	-3%	-1%
COc1ccc(OC)c(NC(=O)Nc2ccc(Cl)cc2)c1	-21%	-1	21%	14µM*[quencher]	?
SMILES	USP1 inh	FBPA coupling cs	Tau fibril FP	Tau fluor cs	Tau fibril ThT
N#C/C(=C\c1ccc(N2CCOCC2)cc1)c1ccccc1	-11%	-9	11%	?	?
COc1ccccc1-c1ccccc1C1=CC(=O)CC(C)(C)C1=O	-6%	nt	nt	nt	nt
N#Cc1c(N)oc(-c2ccc3c(c2)OCO3)c1-c1ccc2c(c1)OCO2	?	-38*	12%	28µM*[quencher]	?
CCOc1ccc2[nH]c(=O)c(C(c3nnnn3Cc3ccco3)N3CCN(C)CC3)cc2c1 (stereo not drawn)	-11%	-67*	?	-19%	14µM*
Cc1ccc2cc(C(c3nnnn3CC3CCCO3)N3CCc4ccccc4C3)c(=O)[nH]c2c1 (stereo not drawn)	-15%	-38*	-4%	-8%	-18%
Cc1ccc2c(c1)c(N=Nc1cccc(C(=O)O)c1)c(O)n2C	-9%	15	2%	-7%	14µM*
COc1cc2c(-c3ccccc3C)nc3c(c(C)nn3-c3ccccc3)c2cc1OC	-15%	nt	-9%	?	?
Cc1ccc(C(C[N+](=O)[O-])n2nc(C)cc2C)cc1 (stereo not drawn)	-19%	2	-2%	-4%	-15%
CC1CCCN(c2ccc(C(=O)Nc3nnc(C4CC4)s3)cc2[N+](=O)[O-])C1 (stereo not drawn)	-4%	6	?	-25%	4µM*
CCOc1ccc2[nH]c(=O)c(C(c3nnnn3CC3CCCO3)N3CCc4ccccc4C3)cc2c1 (stereo not drawn)	?	-30*	-4%	-5%	-8%
Cc1nc2ncccn2c1-c1csc(Nc2ccccc2)n1	-17%	-1	4%	?	?
COc1ccc(S(=O)(=O)N(C)c2ccc(C(=O)NCc3ccccn3)cc2)cc1	-13%	nt	nt	nt	nt
Cc1noc(NS(=O)(=O)c2ccc(N/C=C\C(=O)c3ccc(Br)cc3)cc2)c1C	-28%	14	-2%	-25%	13µM*
CC(C)(C)OC(=O)NCc1ccc(NC(=O)c2nc[nH]c2C(=O)N[C@@H](Cc2ccccc2)C(=O)OCc2ccccc2)cc1	?	-4	10µM*	?	5%
Cc1ccc(S(=O)(=O)c2nc(C)oc2N2CCOCC2)cc1	?	-1	-3%[2.34 µM]	-13%	-17%
COc1ccc(N2C(=O)[C@@H]3[C@H](C2=O)[C@H]2c4ccccc4C=CN2[C@@H]3C(=O)Nc2ccccc2)cc1	?	-27	-1%	?	?
Cc1ccc(N(C)C(=O)c2noc3c2CCCCC3)cc1C	-11%	nt	2%	-10%	-6%
Fc1cccc(Cl)c1CNc1ccc(N2CCCC2)cc1	-24%	-17	11µM*	?	5.6µM*
COC(=O)c1cc(NC(=S)NCc2ccc(Cl)cc2)cc(C(=O)OC)c1	-23%	1	18µM*	14µM*[quencher]	11%
